PubChem BioAssay (NCATS)
Results filed as inconclusive are left out. Entries that show only a call come without a potency. Calls of active or inactive are those of the source. The call rests on the fitted dose curve; in most records, active means well fitted cell-killing curve with a large enough effect; inconclusive means small, poorly fitted or top-dose-only effect, or effect the other way; inactive means no such curve, though single readings can be large or run the other way.

Assays:
[1] = Quantitative High-Throughput drug screen in 47 multiple myeloma cell lines against the NCATS MIPE library collection: UTMC2_PLB cell viability assay (AID 1919868); settings: CellTiter-Glo ATP luminescence, 48 h; viability (% of DMSO control): at 45.8 µM (top of the series); further: nearly all actives have a fitted effect of over 55% in size
Summary of the method: (§1)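 Plated at 500 cells per well, myeloma lines received MIPE 4.0 compounds by pin tool. Following 48 h culture at 37 °C, CellTiter-Glo luminescence gave viability relative to DMSO and media-only controls.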

[2] = Quantitative High-Throughput drug screen in 47 multiple myeloma cell lines against the NCATS MIPE library collection: PE2_PLB cell viability assay (AID 1919869); further: nearly all actives have a fitted effect of over 35% in size
Summary of the method: as §1

[3] = Quantitative High-Throughput drug screen in 47 multiple myeloma cell lines against the NCATS MIPE library collection: PCM6_Riken cell viability assay (AID 1919870); further: nearly all actives have a fitted effect of over 30% in size
Summary of the method: as §1

[4] = Quantitative High-Throughput drug screen in 47 multiple myeloma cell lines against the NCATS MIPE library collection: OPM2_DSMZ cell viability assay (AID 1919872); further: nearly all actives have a fitted effect of over 30% in size
Summary of the method: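 Steps: seed 500 cells per well; pin-transfer MIPE 4.0 library; incubate 48 h at 37C, 5% CO2, humidified; add CellTiter-Glo, 5 min room temperature; read luminescence.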

[5] = Quantitative High-Throughput drug screen in 47 multiple myeloma cell lines against the NCATS MIPE library collection: KMS28BM_JCRB cell viability assay (AID 1919874); further: nearly all actives have a fitted effect of over 35% in size
Summary of the method: as §1

[6] = Quantitative High-Throughput drug screen in 47 multiple myeloma cell lines against the NCATS MIPE library collection: KMS11_JCRBsus cell viability assay (AID 1919873); further: nearly all actives have a fitted effect of over 50% in size
Summary of the method: as §1

[7] = Quantitative High-Throughput drug screen in 47 multiple myeloma cell lines against the NCATS MIPE library collection: RPMI8226_ATCC cell viability assay (AID 1919871); further: nearly all actives have a fitted effect of over 30% in size
Summary of the method: as §1
Potency means the concentration at half of the fitted maximal effect.

| SMILES | Potency [1] | Potency [2] | Potency [3] | Potency [4] | Potency [5] | Potency [6] | viability (% of DMSO control) [1] | Potency [7] |
| --- | --- | --- | --- | --- | --- | --- | --- | --- |
| O=C(O)C=Cc1ccc(O)c(O)c1 | inactive | 16.6 µM (active) | inactive | inactive | inactive |  |  |  |
| O=C1NC(=O)C(=Cc2ccc3c(c2)OC(F)(F)O3)S1 | 23.5 µM (active) | 20.9 µM (active) | 4.18 µM (active) | inactive | inactive | inactive |  |  |
| COC1CCC(N(C(=O)C2CCC(C)CC2)c2cc(C3=CCCCC3)sc2C(=O)O)CC1 (configuration not stated) |  | 23.5 µM (active) |  | inactive | inactive |  | 89.9% (active) |  |
| O=c1c(-c2ccc(O)cc2)coc2cc(O)ccc12 | inactive | inactive | inactive | inactive | inactive | inactive |  |  |
| CC(=NNC(=S)N1CCC1)c1ccccn1 | inactive | inactive |  | 0.0074 µM (active) | 0.0083 µM (active) | 0.0033 µM (active) |  | 0.0042 µM (active) |
| COc1cc(Nc2ncc(F)c(Nc3ccc4c(n3)NC(=O)C(C)(C)O4)n2)cc(OC)c1OC | 0.59 µM (active) | 1.05 µM (active) |  | 5.9 µM (active) | inactive |  |  | 4.18 µM (active) |
| O=C1c2c(O)cc(O)cc2O[C@H](c2cc(O)c(O)c(O)c2)[C@H]1O | inactive | inactive | inactive | 18.7 µM (active) | inactive |  |  |  |
| O=C(NC1CCOCC1)c1ccc(-c2cc(-c3cn[nH]c3-c3ccccn3)ccn2)cc1 | inactive | inactive | inactive |  | inactive | inactive |  |  |
| COC(=O)N[C@H](C(=O)N1CCC[C@@H]1c1ncc(-c2ccc(-c3ccc(-c4cnc([C@@H]5CCCN5C(=O)[C@@H](NC(=O)OC)C(C)C)[nH]4)cc3)cc2)[nH]1)C(C)C | inactive |  | 26.4 µM (active) |  | 20.9 µM (active) | 26.4 µM (active) |  | 20.9 µM (active) |
| NC[C@@H]1O[C@@H](O[C@H]2[C@@H](O)[C@H](O[C@@H]3[C@@H](O)[C@@H](N)C[C@H](N)[C@H]3O[C@H]3O[C@H](CN)[C@@H](O)[C@@H](O)[C@H]3N)O[C@H]2CO)[C@H](N)[C@@H](O)[C@@H]1O | inactive | inactive | inactive | inactive | inactive | inactive |  |  |
| Clc1ccc(CCC(Cn2ccnc2)Sc2c(Cl)cccc2Cl)cc1 (configuration not stated) | 18.7 µM (active) | 20.9 µM (active) | 18.7 µM (active) |  |  | 20.9 µM (active) |  |  |
| CC(C)C(C)C=CC(C)C1CCC2C3=CC=C4CC(O)CCC4(C)C3CCC21C (configuration not stated) | inactive |  | inactive | inactive |  | inactive |  | inactive |
| O=C1NC(=O)C(=Cc2ccc(-c3ccc(F)cc3)o2)S1 | inactive | 8.33 µM (active) | 7.43 µM (active) | inactive | inactive | inactive |  |  |
| COc1cc2ncnc(-n3nc(-c4ccccn4)nc3N)c2cc1OC | 3.32 µM (active) |  | 4.69 µM (active) | inactive | inactive | inactive |  |  |
| CC(C)(C)COc1ccc(-n2cc(C(=O)O)cn2)cc1C#N | inactive |  | inactive | inactive |  | inactive |  | inactive |
| C[C@]12CC[C@@H]3c4ccc(O)cc4C[C@@H](CCCCCCCCCS(=O)CCCC(F)(F)C(F)(F)F)[C@H]3[C@H]1CC[C@H]2O (some centres not stated) | inactive | inactive |  | inactive |  | 2.09 µM (active) |  |  |
| Cc1ccc([C@@H]2O[C@H](CO)[C@@H](O)[C@H](O)[C@@H]2O)cc1Cc1ccc(-c2ccc(F)cc2)s1 | inactive | 18.7 µM (active) |  |  |  | 23.5 µM (active) |  | inactive |
| CCC(=O)O[C@]1(C(=O)CO)CC[C@H]2[C@@H]3CCC4=CC(=O)CC[C@]4(C)[C@@H]3CC[C@@]21C | inactive | inactive |  |  | inactive | 0.209 µM (active) |  | inactive |
| CO[C@H]1C=CO[C@@]2(C)Oc3c(C)c(O)c4c(O)c(c5c(c4c3C2=O)NC2(CCN(CC(C)C)CC2)N=5)=NC(=O)C(C)=CC=C[C@H](C)[C@H](O)[C@@H](C)[C@@H](O)[C@@H](C)[C@H](OC(C)=O)[C@H]1C | inactive | inactive |  | inactive | inactive | inactive |  | 16.6 µM (active) |
| CC1(C)Cc2c(sc(NC(=S)NC(=O)c3ccccc3)c2C(=O)O)CO1 | 20.9 µM (active) |  | inactive |  | inactive | inactive |  | inactive |
| O=C(O)c1ccccc1C(=O)Nc1ccc(-c2ccccc2)cc1 | inactive | inactive | inactive | inactive | inactive | inactive |  |  |
| O=c1cc(N2CCOCC2)oc2c(-c3cccc4c3sc3ccccc34)cccc12 | 5.9 µM (active) | 9.35 µM (active) | 8.33 µM (active) |  | 3.72 µM (active) |  |  |  |
